# Yeast superoxide = reduction of superoxide in aged yeast, primary screen, HTS. S. cerevisiae aged cells, superoxide DHE fluorescence; hits give low values. superoxide response (% of plate mean), % at 10 µM. 330,000 tested, 0.18% active. AID 2690, 2010;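 active = superoxide response under a set limit, about three screen SD below normal, cut at about 65% in these data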;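 note: yeast aged for seven days with compound at 30 °C before DHE staining; 100% = average MFI of all compound-treated wells on the plate with controls excluded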
# A3A deaminase = APOBEC3A ssDNA deaminase inhibitors, primary screen, selectivity assay for APOBEC3G inhibitor project, biochemical, FAM/TAMRA oligo cleavage fluorescence. DNA dC->dU-editing enzyme APOBEC-3A (Homo sapiens), P31941. recombinant A3A, FAM/TAMRA ssDNA deamination fluorescence. inhibition, % at 20 µM. 330,000 tested, 0.41% active;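 active = at least 40% inhibition at 20 µM here, with at most 30% in a related deaminase screen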;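 note: plate controls were A3A with DMSO for no effect and wells lacking A3A enzyme for full effect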
# Target sequence (P31941 whole entry, looked up): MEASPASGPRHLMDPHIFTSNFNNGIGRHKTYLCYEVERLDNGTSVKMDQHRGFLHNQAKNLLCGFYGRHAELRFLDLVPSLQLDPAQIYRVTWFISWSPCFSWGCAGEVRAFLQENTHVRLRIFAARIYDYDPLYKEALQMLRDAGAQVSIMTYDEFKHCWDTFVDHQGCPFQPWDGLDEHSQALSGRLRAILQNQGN
# APOBEC3G inh = APOBEC3G DNA deaminase inhibitors, primary screen, biochemical, fluorescence, single-stranded DNA substrate, uHTS | AID 493012, 2011 | recombinant A3G, ssDNA deamination FAM/TAMRA fluorescence | inhibition, % at 20 µM | 330,000 tested, 0.28% active;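 active = inhibition of at least 40% at 20 µM, with no more than 30% in the related APOBEC3A deaminase screen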;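 note: plate controls were DMSO wells with A3G for no effect and wells lacking A3G enzyme for full effect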
# CendR NRP1 mod = modulators of CendR peptide binding to NRP-1, primary screen, biochemical, fluorescence polarization, uHTS | inhibition, % at 25 µM | FAM-RPARPAR peptide binding to NRP-1 | 360,000 tested, 0.85% active;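 active = inhibition or corrected inhibition above about 18%, plus a signal ratio from 0.5 to 1.5, limit read from the data, passing the limit was not always enough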
# M18AAP inhibitor = PfM18AAP inhibitors, malaria aminopeptidase, primary screen, biochemical, QFRET, recombinant enzyme; M18 aspartyl aminopeptidase (Plasmodium falciparum 3D7); H-Glu-NHMec fluorogenic cleavage; inhibition, % at 7.35 µM; 290,000 tested, 1.2% active; AID 1822, 2009;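 active = inhibition above the campaign mean inhibition over all tested compounds plus 3 SD, cut at about 28% in these data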;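 note: 0% = plate median of test compound wells and 100% = 2 mM ZnCl2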
# ALR H2O2 inh = inhibitors of human ALR sulfhydryl oxidase, primary screen, biochemical, H2O2 detection, HRP-luminol luminescence, single point | purified ALR, DTT oxidation | inhibition, % (test concentration not listed) | 290,000 tested, 3.8% active | AID 485317, 2010;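 active = mean replicate inhibition above about 79%, with every replicate also reaching it, limit read from the data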
# Target sequence (P55789 whole entry, looked up): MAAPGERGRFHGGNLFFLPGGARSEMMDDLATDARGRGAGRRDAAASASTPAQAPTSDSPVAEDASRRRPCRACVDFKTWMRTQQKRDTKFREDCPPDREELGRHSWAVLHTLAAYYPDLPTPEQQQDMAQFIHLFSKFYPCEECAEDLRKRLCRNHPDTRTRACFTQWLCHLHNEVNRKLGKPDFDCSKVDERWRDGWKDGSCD
# * = called active by the depositor; nt = not tested or not shown. Rows were chosen to be rich in hits. Some 5.2% of all compounds tested hit in one or more screens of this group.
SMILES,Yeast superoxide,A3A deaminase,APOBEC3G inh,CendR NRP1 mod,M18AAP inhibitor,ALR H2O2 inh
C=CCn1c(C)cc(C(=O)CSc2n[nH]c(N)n2)c1C,103,-6,-10,-9,2,98*
O=C(NCCc1cn2ccccc2n1)c1cc(COc2c(F)cccc2F)on1,93,0,-5,10,2,-4
CCOC(=O)c1cnc2ccc(C)cc2c1NCCO,92,2,-1,27*,2,-6
CCCCNC(=O)CSc1nc2ccc(C)cc2[nH]1,89,1,-8,35*,-2,-1
Cc1ccc(CN2C(=O)CCC2C(=O)N2CCN(c3ccc(F)cc3)CC2)cc1 (stereo not drawn),107,2,-1,20,-4,91*
Cc1ccccc1NC(=S)NC(=O)COc1ccccc1C,89,1,7,22*,-17,9
O=C(CCC1N=C2c3ccccc3N=C(SCc3ccc(Cl)cc3)N2C1=O)NCc1ccco1 (stereo not drawn),91,-2,-7,2,5,98*
CCOC(=O)N1CCN(C(=S)NC(=O)c2ccc(Br)cc2)CC1,84,3,-3,-7,10,-43
COc1ccc(N(C(C)C(=O)N(C)Cc2ccccc2)S(C)(=O)=O)cc1 (stereo not drawn),91,-3,2,-3,-4,-8
CCc1ccc(NC(=S)NCc2ccccc2)cc1,87,-1,-10,-14,3,nt
O=C(CSc1nc2ccc(NC(=O)c3ccccc3C(=O)O)cc2s1)Nc1ccc(F)c([N+](=O)[O-])c1,107,0,-5,-18,-15,nt
CC(=O)N1CCN(c2nnnn2-c2ccccc2)CC1,90,2,-7,-1,6,-10
Cc1ccc(C(=O)Nc2nnc([C@H]3C[C@H](O)[C@@H](CO)O3)s2)cc1,nt,nt,nt,30*,nt,nt
Cc1cccc(N2CCN(C(C(=O)NCc3ccccc3)c3ccco3)CC2)c1C (stereo not drawn),nt,nt,nt,14,nt,nt
COc1cc2c(c(OC)c1OC)C(=O)CO2,nt,nt,nt,18*,nt,nt
Cc1cc(C(=O)Nc2sc3c(c2C#N)CCCC3)no1,102,-1,25,-2,5,97*
Cc1cc(C)cc(N(C(=O)c2nsc(Cl)c2Cl)C(C(=O)NC2CCCC2)c2ccc(O)cc2)c1 (stereo not drawn),93,2,-3,9,-5,2
CCN(c1ccc(NC(=O)CSc2nnc3nc(C)cc(C)n23)cc1)C(C)C,113,4,6,-10,16,99*
Cc1nc(N2CCC(C)CC2)c2nnn(Cc3ccccc3)c2n1,90,-2,-6,1,4,-14
COc1ccc(C(C)C)cc1S(=O)(=O)Nc1cccnc1,nt,nt,nt,-10,nt,nt
Cc1cc(C)c(NC(=O)CN(C2CCCCC2)C2CCCCC2)c(C)c1,87,3,-2,2,-5,-7
N#CC1=C(O)C(c2ccccc2)n2c1nc(=O)c1ccccc12 (stereo not drawn),103,3,3,-18,12,-4
COc1ccc(-n2nnc3c(SCC(=O)NCc4ccco4)ncnc32)cc1,102,-1,-1,36*,-13,nt
Cc1ccc(N2C(=O)NC(NS(=O)(=O)c3ccccc3)(C(F)(F)F)C2=O)cc1 (stereo not drawn),112,4,-5,26*,-5,nt
CN(C)c1cccc(NC(=O)CCc2ccccc2)c1,100,-4,0,-25,-10,98*
COC(=O)[C@@]12C[C@@H](CC(=O)N3CCN(C(=O)c4ccco4)CC3)C(=O)N(Cc3ccco3)C1=CCC(C)(C)C2,nt,nt,nt,4,nt,nt
CC(/C=C1\SC(=O)N(CCCC(=O)O)C1=O)=C\c1ccccc1,111,nt,nt,-37,1,97*

# Screening results as filed in PubChem BioAssay.
